Reference: PubChem BioAssay (NCI)
About 79,000 compounds went through this panel and 15% of them were active in at least one assay; those are over-represented in the sample as a whole. The source made the active and inactive calls. Rule as the data show it: active = growth inhibition above about 70%; inactive = the rest.

Experiments:
[1] = NCI Yeast Anticancer Drug Screen. Data for the rad52 strain (AID 147);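 also: 0% = growth of vehicle-treated control cultures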; conditions: S. cerevisiae rad52 mutant growth inhibition, active compounds read high
Method in brief: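 DNA repair-defective yeast; compound exposure; growth scored against vehicle controls.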

[2] = NCI Yeast Anticancer Drug Screen. Data for the wt1 strain (AID 149);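 also: 0% = growth of vehicle-treated wt1 cultures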; conditions: S. cerevisiae wt1 strain (SPY 50644) growth inhibition, active compounds read high
Method in brief: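 Growth inhibition read against vehicle controls after compound exposure of the wt1 yeast strain.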

[3] = NCI Yeast Anticancer Drug Screen. Data for the rad50EPP+ strain (AID 151);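 also: 0% = growth of vehicle-treated control cultures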; conditions: S. cerevisiae rad50 mutant strain, active compounds read high
Method in brief: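 rad50EPP+ yeast treated with test compounds. Readout: growth vs vehicle control.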

[4] = NCI Yeast Anticancer Drug Screen. Data for the mgt1 strain (AID 153); conditions: S. cerevisiae mgt1 mutant growth inhibition, active compounds read high
Method in brief: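 Growth inhibition relative to vehicle controls was scored for the mgt1 yeast strain after compound exposure.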

[5] = NCI Yeast Anticancer Drug Screen. Data for the rad50 strain (AID 155);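 also: 0% = growth of vehicle-only cultures of the same strain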; conditions: S. cerevisiae rad50 strain growth inhibition, active compounds read high
Method in brief: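 Readout: growth inhibition relative to vehicle-treated cultures. Compound exposure was carried out in a genetically defined yeast strain deficient in DNA damage repair.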

[6] = NCI Yeast Anticancer Drug Screen. Data for the mec2-1 strain (AID 157); conditions: S. cerevisiae mec2-1 strain, active compounds read high
Method in brief: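 Growth inhibition is read against vehicle-treated controls after compound exposure of the mec2-1 yeast strain, which is defective in DNA damage repair or cell cycle control.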

[7] = NCI Yeast Anticancer Drug Screen. Data for the rad14 strain (AID 159);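 also: 0% = growth of vehicle-treated control cultures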; conditions: S. cerevisiae rad14 strain growth inhibition, active compounds read high
Method in brief: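 Growth inhibition vs vehicle controls; genetically altered yeast strain (DNA damage repair defect) treated with test compounds.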

[8] = NCI Yeast Anticancer Drug Screen. Data for the sgs1 mgt1 strain (AID 161);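 also: 0% = growth of cultures given vehicle only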; conditions: S. cerevisiae sgs1 mgt1 strain, active compounds read high
Method in brief: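 Percent growth inhibition was derived by comparing compound-exposed mutant yeast with vehicle-exposed cultures. The strain carries alterations in DNA damage repair.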

[9] = NCI Yeast Anticancer Drug Screen. Data for the CLN2oe strain (AID 163);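 also: 0% = growth of vehicle-only control cultures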; conditions: S. cerevisiae CLN2oe strain, active compounds read high
Method in brief: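 Compound-treated yeast; growth vs vehicle ctrl = % inhibition. Genetically altered strain (cell-cycle control).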

[10] = NCI Yeast Anticancer Drug Screen. Data for the cln2 rad14 strain (AID 165);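 also: 0% = growth equal to vehicle treated cultures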; conditions: S. cerevisiae cln2 rad14 strain, active compounds read high
Method in brief: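 Growth inhibition, relative to vehicle-treated controls, is the read-out. The test organism is a yeast strain with defined genetic alterations, cln2 rad14.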

[11] = NCI Yeast Anticancer Drug Screen. Data for the bub3 strain (AID 167); conditions: S. cerevisiae bub3 mutant strain, active compounds read high
Method in brief: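 Readout: yeast growth inhibition, expressed relative to vehicle-only wells. The test organism is a mutant strain from a panel with lesions in DNA repair or checkpoint genes.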

[12] = NCI Yeast Anticancer Drug Screen. Data for the wt2 strain (AID 169);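 also: 0% = growth of vehicle-treated yeast cultures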; conditions: S. cerevisiae wt2 strain growth inhibition, active compounds read high
Method in brief: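 Compound exposure of yeast; growth compared with vehicle controls; inhibition reported.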

[13] = NCI Yeast Anticancer Drug Screen. Data for the mlh1 strain (AID 171);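 also: 0% = growth of vehicle-treated control cultures of the same strain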; conditions: S. cerevisiae mlh1 strain growth inhibition, active compounds read high
Method in brief: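 Compounds are applied to a genetically altered yeast strain, and its growth is compared with that of vehicle-treated cultures to give percent inhibition.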

[14] = NCI Yeast Anticancer Drug Screen. Data for the sgs1 strain (AID 173);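 also: 0% = growth of vehicle-only control cultures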; conditions: S. cerevisiae sgs1 mutant, active compounds read high
Method in brief: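 Compounds applied to genetically altered yeast; growth compared with vehicle-treated cultures to give % inhibition.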

[15] = NCI Yeast Anticancer Drug Screen. Data for the mlh1 rad18 strain (AID 175); conditions: S. cerevisiae mlh1 rad18 strain growth inhibition, active compounds read high
Method in brief: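 Cells of a genetically altered yeast strain, deficient in DNA damage repair, were treated with compound. Their growth was then compared with that of vehicle-treated cultures to give inhibition.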

[16] = NCI Yeast Anticancer Drug Screen. Data for the rad18 strain (AID 177); conditions: S. cerevisiae rad18 mutant growth inhibition, active compounds read high
Method in brief: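 Compounds are applied to a repair-deficient yeast strain, and growth is compared with that of vehicle-treated cultures to give percent inhibition.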

[17] = at 5.0 µM (retest, dose inferred, filed as 0.5)
[18] = at 50.0 µM (retest, dose inferred, filed as 5.0)

Measured: growth inhibition

C/C(=N\NC(=S)N1CCCCC1)c1cccc(C)n1
active: [1]; at 3.7 µM 91% | [1]; at 11.0 µM 97% | [1]; at 33.0 µM 99% | [1]; at 100.0 µM 99% | [2]; at 3.7 µM 95% | [2]; at 11.0 µM 98% | [2]; at 33.0 µM 99% | [2]; at 100.0 µM 99% | [3]; at 11.0 µM 95% | [3]; at 33.0 µM 99% | [3]; at 100.0 µM 99% | [4]; at 3.7 µM 94% | [4]; at 11.0 µM 99% | [4]; at 33.0 µM 99% | [4]; at 100.0 µM 98% | [5]; at 3.7 µM 94% | [5]; [17] 89% | [5]; at 11.0 µM 98% | [5]; at 33.0 µM 98% | [5]; [18] 100% | [5]; at 50.0 µM 89.7% | [5]; at 100.0 µM 98% | [6]; at 3.7 µM 92% | [6]; [17] 86% | [6]; at 11.0 µM 96% | [6]; at 33.0 µM 99% | [6]; [18] 100% | [6]; at 50.0 µM 92.2% | [6]; at 100.0 µM 99% | [7]; at 3.7 µM 97% | [7]; at 11.0 µM 99% | [7]; at 33.0 µM 100% | [7]; at 100.0 µM 99% | [8]; [17] 81% | [8]; [18] 99% | [8]; at 50.0 µM 85.8% | [9]; at 3.7 µM 94% | [9]; at 11.0 µM 99% | [9]; at 33.0 µM 100% | [9]; at 100.0 µM 99% | [10]; [17] 93% | [10]; [18] 99% | [10]; at 50.0 µM 90.7% | [11]; at 3.7 µM 87% | [11]; [17] 93% | [11]; at 11.0 µM 99% | [11]; at 33.0 µM 99% | [11]; [18] 99% | [11]; at 50.0 µM 89.2% | [11]; at 100.0 µM 99% | [12]; at 3.7 µM 94% | [12]; at 11.0 µM 97% | [12]; at 33.0 µM 98% | [12]; at 100.0 µM 99% | [13]; at 3.7 µM 92% | [13]; at 11.0 µM 96% | [13]; at 33.0 µM 96% | [13]; at 100.0 µM 96% | [14]; at 3.7 µM 91% | [14]; at 11.0 µM 98% | [14]; at 33.0 µM 98% | [14]; at 100.0 µM 98% | [15]; [17] 81% | [15]; [18] 99% | [15]; at 50.0 µM 86.2% | [16]; at 3.7 µM 90% | [16]; at 11.0 µM 98% | [16]; at 33.0 µM 98% | [16]; at 100.0 µM 97%
inactive: [1]; at 1.2 µM -4% | [2]; at 1.2 µM 41% | [3]; at 1.2 µM -8% | [3]; at 3.7 µM 38% | [4]; at 1.2 µM 49% | [5]; at 1.2 µM 23% | [6]; at 1.2 µM 39% | [7]; at 1.2 µM 45% | [9]; at 1.2 µM 50% | [11]; at 1.2 µM 21% | [12]; at 1.2 µM -10% | [13]; at 1.2 µM 1% | [14]; at 1.2 µM 9% | [16]; at 1.2 µM 7%

O=C(CCCN1CCC(O)(c2ccc(Cl)cc2)CC1)c1ccc(F)cc1
active: [5]; [18] 99% | [5]; at 50.0 µM 82.8% | [6]; [18] 100% | [6]; at 50.0 µM 77.7% | [7]; at 11.0 µM 78% | [7]; at 33.0 µM 83% | [7]; at 100.0 µM 86% | [8]; [18] 100% | [8]; at 50.0 µM 91.4% | [10]; [18] 99% | [10]; at 50.0 µM 70.8% | [11]; [18] 99% | [15]; [18] 99%
inactive: [1]; at 1.2 µM 13% | [1]; at 3.7 µM 6% | [1]; at 11.0 µM 27% | [1]; at 33.0 µM 31% | [1]; at 100.0 µM 38% | [2]; at 1.2 µM 0% | [2]; at 3.7 µM 7% | [2]; at 11.0 µM 13% | [2]; at 33.0 µM 23% | [2]; at 100.0 µM 14% | [3]; at 1.2 µM -3% | [3]; at 3.7 µM -4% | [3]; at 11.0 µM -6% | [3]; at 33.0 µM -6% | [3]; at 100.0 µM 0% | [4]; at 1.2 µM 17% | [4]; at 3.7 µM 30% | [4]; at 11.0 µM 40% | [4]; at 33.0 µM 58% | [4]; at 100.0 µM 65% | [5]; at 1.2 µM 24% | [5]; at 3.7 µM -8% | [5]; [17] 58% | [5]; at 11.0 µM 69% | [5]; at 33.0 µM 64% | [5]; at 100.0 µM 69% | [6]; at 1.2 µM 19% | [6]; at 3.7 µM 19% | [6]; [17] 33% | [6]; at 11.0 µM 29% | [6]; at 33.0 µM 36% | [6]; at 100.0 µM 41% | [7]; at 1.2 µM 50% | [7]; at 3.7 µM 69% | [8]; [17] 60% | [9]; at 1.2 µM 27% | [9]; at 3.7 µM 31% | [9]; at 11.0 µM 37% | [9]; at 33.0 µM 44% | [9]; at 100.0 µM 49% | [10]; [17] 43% | [11]; at 1.2 µM 38% | [11]; at 3.7 µM 41% | [11]; [17] 48% | [11]; at 11.0 µM 39% | [11]; at 33.0 µM 51% | [11]; at 50.0 µM 66.2% | [11]; at 100.0 µM 59% | [12]; at 1.2 µM 0% | [12]; at 3.7 µM 21% | [12]; at 11.0 µM 18% | [12]; at 33.0 µM 24% | [12]; at 100.0 µM 24% | [13]; at 1.2 µM 11% | [13]; at 3.7 µM 16% | [13]; at 11.0 µM 27% | [13]; at 33.0 µM 34% | [13]; at 100.0 µM 44% | [14]; at 1.2 µM 15% | [14]; at 3.7 µM 23% | [14]; at 11.0 µM 46% | [14]; at 33.0 µM 43% | [14]; at 100.0 µM 52% | [15]; [17] 35% | [15]; at 50.0 µM 66% | [16]; at 1.2 µM 37% | [16]; at 3.7 µM 37% | [16]; at 11.0 µM 44% | [16]; at 33.0 µM 58% | [16]; at 100.0 µM 64%
